From PubChem
OTUD3 block: blocks human OTUD3 ubiquitin-rhodamine cleavage; Q5T2D3; purified OTUD3, Ub-rhodamine fluorescence, 2 h; inhibition, % at 25 µM; 0.7% of 47,000 active
USP17 block: blocks human USP17 ubiquitin-rhodamine cleavage. purified USP17, Ub-rhodamine cleavage fluorescence, 3 h. inhibition, % at 50 µM. 6.5% of 47,000 active
USP30 inh: blocks human USP30 ubiquitin-rhodamine cleavage; Q70CQ3; purified USP30, Ub-rhodamine cleavage fluorescence; inhibition, % at 25 µM; 5.3% of 47,000 active
Target sequence (Q70CQ3 whole entry, looked up): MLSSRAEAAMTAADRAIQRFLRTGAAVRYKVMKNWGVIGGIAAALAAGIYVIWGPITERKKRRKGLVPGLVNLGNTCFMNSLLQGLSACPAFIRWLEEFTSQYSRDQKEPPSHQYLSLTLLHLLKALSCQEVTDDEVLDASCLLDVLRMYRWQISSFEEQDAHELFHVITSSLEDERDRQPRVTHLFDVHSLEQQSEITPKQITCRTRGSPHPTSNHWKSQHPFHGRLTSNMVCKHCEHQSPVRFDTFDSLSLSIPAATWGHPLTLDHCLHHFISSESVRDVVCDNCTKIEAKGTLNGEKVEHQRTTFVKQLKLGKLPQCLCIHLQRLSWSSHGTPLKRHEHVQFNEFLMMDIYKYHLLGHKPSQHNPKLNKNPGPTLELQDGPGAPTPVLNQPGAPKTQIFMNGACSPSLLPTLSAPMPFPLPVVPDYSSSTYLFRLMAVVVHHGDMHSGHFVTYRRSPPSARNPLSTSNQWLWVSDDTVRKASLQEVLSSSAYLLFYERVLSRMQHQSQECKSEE
USP28 block: human USP28 deubiquitinase inhibition; Q96RU2; purified USP28, Ub-rhodamine cleavage fluorescence, 30 min; inhibition, % at 25 µM; 3% of 47,000 active; AID 1645857
Numbers without * were called inactive; / = not tested or not shown. A selection: hits, their analogues and other compounds. The true share with any hit is near 11%. Rule as the data show it: active = inhibition above about 30%; inactive = the rest.

SMILES	OTUD3 block	USP17 block	USP30 inh	USP28 block
Cc1noc(-c2ccc(-n3ncc(C(=O)NCc4ccccc4F)c3C)nc2)n1	14	40*	43*	12
O=C(Cn1cnc2c(oc3ccccc32)c1=O)NCc1ccccc1Cl	3	87*	0	1
CC1(C(=O)NCc2ccc(F)cc2)Cn2nc(-c3ccco3)cc2C(=O)N1c1ccc2c(c1)OCCO2 (stereo not drawn)	0	37*	5	35*
CN(CCc1ccccn1)C(=O)c1cn2ccccc2n1	-18	-24	-107	-29
Cc1ccccc1NC(=O)Nc1cccc(-c2nnc(-c3ccccc3)o2)c1	10	3	4	4
Cc1cccc(NCc2cc(=O)n3cc(C)ccc3n2)c1	1	46*	7	26
COc1ccccc1CNC(=O)c1ccc(-c2csc(C)n2)cc1	-2	-1	1	27
Cc1cnc(NC(=O)c2cccc(S(=O)(=O)N(C)C)c2)s1	10	-7	15	12
COc1cccc(F)c1C(=O)N1CCN(c2ccc(CN3CCC(N(C)C)CC3)cn2)CC1	10	0	-10	-2
O=C1NCCCCC1NS(=O)(=O)c1cccc(C(F)(F)F)c1 (stereo not drawn)	6	-4	6	0
COc1ccccc1-c1noc(Cn2cnc3c(nnn3Cc3ccc(F)cc3)c2=O)n1	-2	-4	15	3
O=C(NCc1ccccc1CN1CCCC1)c1cccc2cccnc12	-12	3	-27	37*
COc1ccc(CNC(=O)C(C)n2nc(-c3ccco3)c(-c3cc(C)no3)cc2=O)cc1 (stereo not drawn)	15	64*	28	23
Cc1c(C(=O)CSc2ncnc3c2oc2ccccc23)c2ccccc2n1C	10	21	16	0
O=C(CSc1ncnc2c1oc1ccccc12)Nc1cccc2ccccc12	7	8	16	0
COc1ccc(-c2cc(C(F)F)n3ncc(C(=O)NCC4CCCO4)c3n2)cc1 (stereo not drawn)	2	33*	/	/
CCc1cc(=O)n(CC(=O)Nc2ccc3c(c2)OCCO3)c2c1c(C)nn2-c1ccc(C)cc1	15	31*	32*	17
Cc1ccc([N+](=O)[O-])cc1S(=O)(=O)Nc1cc2sc(=O)oc2c2ccccc12	33*	67*	-10	61*
CC(C)Cc1ccc(-c2cc3nc(NCC(=O)N(C)C)ccn3n2)cc1	-36	1	-117	-62
CC1(C)C=Cc2cc(O)ccc2O1	0	40*	-8	-3
COc1cccc(CNC(=O)c2ccccc2NC(=O)c2ccc(F)cc2)c1	0	7	41*	-4
COc1cccc(C2c3[nH]c4ccccc4c3C[C@@H]3C(=O)N(CCCN4CCOCC4)CC(=O)N23)c1 (stereo partly drawn)	-9	-17	37*	-12
CC(=O)Nc1ccc(NC(=O)CCc2c(C)c3c(C)nn(-c4ccccc4)c3n(C)c2=O)cc1	1	10	15	10
COc1ccc(-c2cc(C(=O)Nc3cccc(C#N)c3)nn2C2CCS(=O)(=O)C2)cc1 (stereo not drawn)	16	39*	19	18
Cc1ccn2cc(CCNC(=O)c3ccc(F)c(F)c3)nc2c1	-4	-2	-44	1
SMILES	OTUD3 block	USP17 block	USP30 inh	USP28 block
Cc1ccccc1CN1C(=O)C2(CC(=O)Nc3[nH]ncc32)c2ccccc21 (stereo not drawn)	12	1	14	11
CNC(=O)C1CN(C(=O)Cc2cccc(Cl)c2)CC12CCCC2 (stereo not drawn)	-8	1	-10	-4
CCOC(=O)c1ccc(NC(=O)CSc2nnc(CNC(=O)c3ccccc3F)o2)cc1	10	20	10	4
O=C(NCCc1ccco1)c1ccc(N2CCOc3ccccc32)s1	14	57*	47*	22
O=C1CC(c2noc(-c3ccccn3)n2)CN1c1ccccc1 (stereo not drawn)	4	-8	1	-3
O=C(CC(c1cccc(F)c1)n1cccc1)Nc1ccc2c(c1)OCCO2 (stereo not drawn)	-2	2	1	1
Cc1ccc(Cc2nc(-c3ccc(=O)[nH]c3)no2)cc1	5	0	-3	91*
CCn1ccc(C(=O)N2CCC3(CC2)Nc2cccnc2NC3=NCc2ccccc2)n1	-75	-77	-351	-119
CCOC(=O)c1c(-c2ccc(C)o2)csc1NC(=O)COC(=O)c1cc(=O)[nH]c2ccccc12	-2	37*	/	/
CC(=O)Nc1cc(-c2cccc(CO)c2)cn2c(-c3ccc(S(C)(=O)=O)cc3)cnc12	-15	-11	-57	-23
Cc1ccc(N2CCCS2(=O)=O)cc1NC(=O)COc1ccccc1F	14	13	34*	11
COc1ccc(-c2nonc2NC(=O)C(c2ccccc2)c2ccccc2)cc1OC	2	0	51*	12
c1ccc(-c2cc(-c3csc(-c4ccc5c(c4)OCCO5)n3)on2)cc1	40*	51*	35*	24
COc1ccc(CNC(=O)c2ncoc2-c2ccc(OC)cc2)cc1	18	8	21	25
CCCc1noc(-c2ccnc(-n3ncc(C(=O)N4CCCCC4)c3C)c2)n1	11	10	16	12
CC(C)CNC(=O)c1cc(=O)[nH]c2ccc(S(=O)(=O)Nc3ccc(F)cc3)cc12	7	36*	25	7
O=C(NCc1ccccc1Cl)c1nc(-c2ccc3[nH]ccc3c2)no1	-4	49*	47*	18
Cc1c(-c2noc(-c3ccccn3)n2)nnn1-c1ccc(F)cc1	0	72*	61*	0
COc1ccc(-n2ccn3c(CCC(=O)NCc4ccc(F)cc4)nnc3c2=O)cc1	10	69*	17	-2
Cc1c(C(=O)NCc2cccc(Br)c2)oc2c1-c1[nH]ncc1CC2	-7	62*	-29	7
N#C/C(=C\c1cccc(Oc2ncccn2)c1)c1ccc2c(c1)OCO2	12	30*	/	/
Cc1c2oc3c(C)ccc(C(=O)NC4C(=O)N[C@@H](C(C)C)C(=O)N5CCCC5C(=O)N(C)CC(=O)N(C)C(C(C)C)C(=O)OC4C)c3nc-2c(C(=O)NC2C(=O)N[C@H](C(C)C)C(=O)N3CCCC3C(=O)N(C)CC(=O)N(C)C(C(C)C)C(=O)OC2C)c(N)c1=O (stereo partly drawn)	-24	62*	-112	-11
O=C(Cn1cc(-c2nc(C3CC3)no2)ccc1=O)Nc1ccccc1	1	49*	-19	0
Cc1ccc(OCc2nc(CC(=O)Nc3cccc(F)c3)cs2)cc1	-5	-8	-33	-8
O=C(Cn1cc(-c2nnco2)c2ccccc21)NC1CCCCCC1	2	38*	-9	-6
SMILES	OTUD3 block	USP17 block	USP30 inh	USP28 block
Cc1cc(C)c(NC(=O)Cc2sc(Nc3ccc(C)c(C)c3)nc2O)c(C)c1	10	3	-3	9
Cc1ccc(S(=O)(=O)Nc2cccc(-c3nc4cccnc4s3)c2)cc1C	9	29	47*	17
NC(=O)C1CN(C(=O)c2n[nH]c3c2CCCC3)CCN1Cc1ccccc1 (stereo not drawn)	9	-2	13	3
c1cc(-c2noc(C3CCCCC3)n2)cc(N2CCOCC2)n1	0	4	6	2
COc1ccc(C2c3[nH]c4ccccc4c3C[C@@H]3C(=O)N(Cc4ccco4)CC(=O)N23)c(OC)c1 (stereo partly drawn)	-13	-21	-123	-24
Cc1cccc(NC(=O)Nc2ccccc2OCc2cc(=O)n3cccc(C)c3n2)c1	20	9	29	24
COc1ccc(NC(=O)CNC(=O)c2ccc3nc(-n4cccc4)sc3c2)cc1	32*	31*	-45	17
FC(F)(F)c1cc(C(F)(F)F)c2ccc(N3CCC4(CC3)OCCO4)nc2n1	2	30*	30	-1
